According to PubChem BioAssay (Tox21):
Several values for one entry are separate records, joined by “and”; a condition that tells them apart may be missing. Equal values may be shown once. Records with an inconclusive call do not appear. Where a structure was tested more than once in an assay, its records may differ in their call. Activity calls are given as the source filed them. Unless noted, calls follow the shape of the dose curve; as a rule, active = well fitted curve in the direction sought with a large enough effect in the repeat runs; inconclusive = weak or mixed curves; inactive = no such curve, though single readings can be large; an effect the other way counts as inactive or inconclusive.

Key:
[1] = qHTS assay to identify small molecule antagonists of the glucocorticoid receptor (GR) signaling pathway - cell viability counter screen (AID 720693); conditions: GR-bla HeLa viability, CellTiter-Glo luminescence, 18 h, with 5 nM dexamethasone present; series mostly up to 58.5 µM; also: nearly all actives have a fitted effect of over 55% in size
[2] = qHTS assay for identifying genotoxic compounds that show differential cytotoxicity against isogenic chicken DT40 cell lines with known DNA damage response pathways - wild type cell line (AID 743012); conditions: DT40 wild type chicken cells viability, CellTiter-Glo, 40 h; series mostly up to 68.4 µM; also: nearly all actives have a fitted effect of over 60% in size; also: potency is read from the fitted curve at half-maximal effect
Method in brief: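 Cells (DT40 wild type, 300/well) are treated with DMSO-dissolved compounds after a ~0.5 h pre-incubation and kept 40 h at 37 C/5% CO2. Viability is then measured by CellTiter-Glo luminescence following 30 min at room temperature.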

[3] = qHTS assay for identifying genotoxic compounds that show differential cytotoxicity against isogenic chicken DT40 cell lines with known DNA damage response pathways - Rev3 mutant cell line (AID 743014); conditions: chicken DT40 Rev3-/- viability, CellTiter-Glo, 40 h; series mostly up to 68.4 µM; also: nearly all actives have a fitted effect of over 55% in size; also: potency is read from the fitted curve at half-maximal effect
[4] = qHTS assay for identifying genotoxic compounds that show differential cytotoxicity against isogenic chicken DT40 cell lines with known DNA damage response pathways - Rad54/Ku70 mutant cell line (AID 743015); conditions: DT40 Rad54/Ku70 mutant viability, CellTiter-Glo, 40 h; series mostly up to 66.8 µM; also: nearly all actives have a fitted effect of over 60% in size; also: potency is read from the fitted curve at half-maximal effect
[5] = qHTS assay to identify small molecule antagonists of the androgen receptor (AR) signaling pathway - cell viability counter screen (AID 743033; also: nearly all actives have a fitted effect of over 45% in size; also: potency is read from the fitted curve at half-maximal effect); conditions: AR-bla HEK293 viability, CellTiter-Glo luminescence, 16 h; series mostly up to 58.5 µM
[6] = qHTS assay to identify small molecule antagonists of the androgen receptor (AR) signaling pathway using the MDA cell line - cell viability counter screen (AID 743041; also: nearly all actives have a fitted effect of over 45% in size; also: potency is read from the fitted curve at half-maximal effect); conditions: MDA-kb2 viability, CellTiter-Fluor, 16 h, cells co-treated with R1881 androgen agonist; series mostly up to 70.3 µM
Method in brief: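 Same-well cytotoxicity was assessed by CellTiter-Fluor in MDA-kb2 AR-luc cells after 16 h of compound treatment under R1881 agonism.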

[7] = biological target: Androgen receptor (Homo sapiens) (UniProt P10275); assay: qHTS assay to identify small molecule antagonists of the androgen receptor (AR) signaling pathway (AID 743035; active = well fitted inhibition curve with a large enough effect in the signal ratio in the repeat runs, not every such curve was filed as active; the % refers to the signal ratio); conditions: HEK293 AR-UAS-bla, R1881-stimulated, beta-lactamase FRET, 16 h; series mostly up to 58.5 µM
Sequence of Androgen receptor (Homo sapiens) (P10275 whole entry, looked up): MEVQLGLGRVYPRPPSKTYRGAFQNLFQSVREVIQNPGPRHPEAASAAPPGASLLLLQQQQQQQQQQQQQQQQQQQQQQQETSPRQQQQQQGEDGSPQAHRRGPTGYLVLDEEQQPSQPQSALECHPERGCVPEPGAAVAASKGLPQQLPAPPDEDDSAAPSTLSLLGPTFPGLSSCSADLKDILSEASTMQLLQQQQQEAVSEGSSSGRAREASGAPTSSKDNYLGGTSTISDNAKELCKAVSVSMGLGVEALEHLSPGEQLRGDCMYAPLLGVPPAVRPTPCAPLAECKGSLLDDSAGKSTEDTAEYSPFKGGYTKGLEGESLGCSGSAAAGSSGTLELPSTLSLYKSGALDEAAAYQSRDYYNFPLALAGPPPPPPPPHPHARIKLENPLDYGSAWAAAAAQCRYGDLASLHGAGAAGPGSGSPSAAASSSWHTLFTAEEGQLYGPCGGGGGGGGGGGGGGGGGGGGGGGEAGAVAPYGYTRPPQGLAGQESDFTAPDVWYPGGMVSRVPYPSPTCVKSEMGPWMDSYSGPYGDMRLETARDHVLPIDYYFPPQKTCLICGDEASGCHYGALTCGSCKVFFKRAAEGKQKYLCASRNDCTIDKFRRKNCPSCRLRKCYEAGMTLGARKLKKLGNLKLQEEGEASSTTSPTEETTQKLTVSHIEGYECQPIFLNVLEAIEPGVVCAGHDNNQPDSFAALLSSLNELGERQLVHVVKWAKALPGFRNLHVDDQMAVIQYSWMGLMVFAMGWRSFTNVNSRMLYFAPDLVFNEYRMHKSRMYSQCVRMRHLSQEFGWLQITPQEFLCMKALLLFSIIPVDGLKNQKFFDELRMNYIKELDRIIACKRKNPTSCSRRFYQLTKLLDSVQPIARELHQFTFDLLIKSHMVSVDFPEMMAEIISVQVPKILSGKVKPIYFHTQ
Method in brief: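 Antagonism is scored as loss of R1881-driven beta-lactamase reporter expression in HEK293 cells carrying the reporter under a UAS element, after 16 h co-treatment at 37C and a 2 h room-temperature FRET substrate read.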

[8] = biological target: Androgen receptor (Homo sapiens) (UniProt P10275); assay: qHTS assay to identify small molecule agonists of the androgen receptor (AR) signaling pathway (AID 743036; active = well fitted activation curve with a large enough effect in the signal ratio in the repeat runs, with a control signal flat, not every such curve was filed as active; the % refers to the signal ratio); conditions: HEK293 AR-UAS-bla GripTite, beta-lactamase FRET ratio, 16 h; series mostly up to 62.4 µM
Method in brief: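 Quantitative HTS of the Tox21 10K library in HEK293 cells bearing a stably integrated UAS-controlled beta-lactamase reporter. Compound exposure lasted 16 h at 37C. Reporter activity was detected by FRET substrate fluorescence after 2 h at room temperature.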

[9] = biological target: Androgen receptor (Homo sapiens) (UniProt P10275); assay: qHTS assay to identify small molecule agonists of the androgen receptor (AR) signaling pathway using the MDA cell line (AID 743040; also: nearly all actives have a fitted effect of over 20% in size); conditions: MDA-kb2 AR-luc cells, MMTV luciferase, 16 h; series mostly up to 70.3 µM
Method in brief: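 Human breast carcinoma MDA-kb2 reporter cells (MMTV-luc, AR/GR elements) were treated for 16 h at 37C in 0% CO2 following a 5 h settling period. Signal was quantified by ONE-Glo luminescence.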

[10] = biological target: Androgen receptor (Homo sapiens) (UniProt P10275); assay: qHTS assay to identify small molecule antagonists of the androgen receptor (AR) signaling pathway using the MDA cell line (AID 743042; also: nearly all actives have a fitted effect of over 55% in size); conditions: MDA-kb2 AR-luc, MMTV luciferase, R1881 antagonist, 16 h; series mostly up to 70.3 µM
Method in brief: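 MDA-kb2 breast carcinoma cells carrying MMTV-luciferase (AR/GR responsive) were co-treated with compounds and the agonist R1881 for 16 h at 37C. Inhibition read as ONE-Glo luminescence; CellTiter-Fluor fluorescence measured in parallel for cytotoxicity.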

Measured: Potency

NC(=O)Nc1ccccc1
inactive: [1] | [2] | [3] | [4] | [5] | [6]

N[C@@H](C(=O)N[C@@H]1C(=O)N2C(C(=O)O)=C(Cl)CS[C@H]12)c1ccccc1
inactive: [1] | [2] | [3] | [4] | [5] | [6]

CC(C)(C)c1nnc(NS(=O)(=O)c2ccccc2)s1
inactive: [1] | [2] | [3] | [4] | [5] | [6]

Nc1ccc(S(=O)(=O)Nc2ccnn2-c2ccccc2)cc1
inactive: [1] | [2] | [3] | [4] | [5] | [6]

CCC=O
inactive: [1] | [2] | [3] | [4] | [5] | [6]

NC(=O)c1ccc(N)cc1
inactive: [1] | [2] | [3] | [4] | [5] | [6]

CCC(C)C1CCCCC1=O (configuration not stated)
inactive: [1] | [2] | [3] | [4] | [5] | [6]

NC(=O)c1cn(Cc2c(F)cccc2F)nn1
inactive: [1] | [2] | [3] | [4] | [5] | [6]

CC(C)(C)NCCNC(C)(C)C
inactive: [1] | [2] | [3] | [4] | [5] | [6]

Nc1ccccc1S(=O)(=O)O
inactive: [1] | [2] | [3] | [4] | [5] | [6]

CC(C(=O)O)c1ccc(CC2CCCC2=O)cc1 (configuration not stated)
inactive: [1] | [2] | [3] | [4] | [5] | [6]

Cc1nc2c([nH]1)c(=O)n(C)c(=O)n2Cc1ccco1
inactive: [1] | [2] | [3] | [4] | [5] | [6]

COc1ccc(CCN(C)CCCC(C#N)(c2cc(OC)c(OC)c(OC)c2)C(C)C)cc1OC (configuration not stated)
inactive: [1] | [5] | [6]
active: [2] 16.8 µM | [3] 29.8 µM | [4] 29.8 µM

CC(=O)c1ccccc1O
inactive: [1] | [2] | [3] | [4] | [5] | [6]

CC(C)(O)C#CC(C)(C)O
inactive: [1] | [2] | [3] | [4] | [5] | [6]

C=C[Si](OC(=C)C)(OC(=C)C)OC(=C)C
inactive: [1] | [2] | [3] | [4] | [5] | [6]

CN(C)CCCN1c2ccccc2CCc2ccc(Cl)cc21
inactive: [1]
active: [2] 7.5 µM and 6.11 µM | [3] 7.5 µM and 6.86 µM | [4] 9.44 µM and 7.7 µM | [5] 24.5 µM | [6] 48.6 µM

CCN1CCC[C@H]1CNC(=O)c1c(O)c(Cl)cc(Cl)c1OC
inactive: [1] | [2] | [3] | [4] | [5] | [6]

CC(C[N+](C)(C)C)OC(N)=O (configuration not stated)
inactive: [1] | [2] | [3] | [4] | [5] | [6]

COC(=O)CCSCCC(=O)OC
inactive: [1] | [2] | [3] | [4] | [5] | [6]

CO/N=C(/C(=O)N[C@@H]1C(=O)N2C(C(=O)OCOC(=O)C(C)(C)C)=C(C)CS[C@H]12)c1csc(N)n1
inactive: [1] | [2] | [3] | [4] | [5] | [6]

CCCCCCCCCCCC
inactive: [1] | [2] | [3] | [5] | [6]

c1cnc(N2CCN(Cc3ccc4c(c3)OCO4)CC2)nc1
inactive: [1] | [2] | [3] | [4] | [5] | [6]

O=C(O)CNC(=O)c1ccc([N+](=O)[O-])cc1
inactive: [1] | [2] | [3] | [5] | [6]

OCCCC1CCCCC1
inactive: [1] | [2] | [3] | [4] | [5] | [6]

Cc1ccc(Cl)cc1Cl
inactive: [1] | [2] | [3] | [4] | [5] | [6]

NS(=O)(=O)c1ccc(C(=O)O)cc1
not listed: [3]
inactive: all other assays above

CCN(CC)CCNC(=O)c1cc(S(C)(=O)=O)ccc1OC
inactive: [1] | [2] | [3] | [4] | [6]

CC(C)=CCCC(C)CC(=O)O (configuration not stated)
inactive: [1] | [2] | [3] | [4] | [5] | [6]

Nc1c[n+](N2CCOCC2)no1
inactive: [1] | [2] | [3] | [4] | [5] | [6]

C[C@H](NC(CCc1ccccc1)C(=O)O)C(=O)N1CCC[C@H]1C(=O)O (some centres not stated)
inactive: [1] | [2] | [3] | [4] | [5] | [6]

CC/C=C\CC/C=C/CO
inactive: [1] | [2] | [3] | [4] | [5] | [6]

C1OCOCO1
inactive: [1] | [2] | [3] | [4] | [5] | [6]

O=[N+]([O-])c1ccc(F)cc1F
inactive: [1] | [2] | [3] | [4] | [5] | [6]

CCn1nc(C(=O)O)c(=O)c2cc3c(cc21)OCO3
not listed: [5]
inactive: all other assays above

CC(C)NCC(O)c1ccc(NS(C)(=O)=O)cc1 (configuration not stated)
inactive: [1] | [2] | [3] | [4] | [5] | [6]

CN1CC(=O)NC1=N
not listed: [3] | [8]
inactive: all other assays above

COC(=O)c1c(Cl)c(Cl)c(C(=O)OC)c(Cl)c1Cl
inactive and 48.6 µM (active): [2]
inactive: [1] | [3] | [4] | [5] | [6]

CO[Si](CCCOCC1CO1)(OC)OC (configuration not stated)
active: [3] 38.6 µM
inactive: [1] | [2] | [4] | [5] | [6]

O=C(O)Cc1ccc(CCNS(=O)(=O)c2ccc(Cl)cc2)cc1
inactive: [1] | [2] | [3] | [4] | [5] | [6]

Cc1[nH]c(=O)c(C#N)cc1-c1ccc2nccn2c1
inactive: [1] | [2] | [4] | [5]

Brc1c(NC2=NCCN2)ccc2nccnc12
inactive: [1] | [2] | [3] | [6]

O=C(O)CCCl
inactive: [1] | [2] | [3] | [5]

COCCCOCCCOC
inactive: [1] | [2] | [3] | [4] | [5] | [6]

c1ccc(CC2=NCCN2)cc1
inactive: [1] | [2] | [3] | [4] | [6]

CC(C)(C)c1ccc(O)c(O)c1
active: [2] 17.8 µM and 6.11 µM | [3] 12.6 µM and 7.27 µM | [4] 12.6 µM and 10.5 µM
inactive: [1] | [5] | [6]

CO[C@]12C[C@@H](COC(=O)c3cncc(Br)c3)CN(C)[C@@H]1Cc1cn(C)c3cccc2c13
active: [2] 5.96 µM | [3] 10.6 µM | [4] 11.9 µM
not listed: [5]
inactive: all other assays above

CCOC(=O)Nc1ccc(NCc2ccc(F)cc2)nc1N
active: [2] 26.6 µM
inactive: [1] | [3] | [5] | [6]

C[N+](C)(C)CC(O)CC(=O)[O-] (configuration not stated)
inactive: [1] | [2] | [3] | [4] | [6]

N=C(N)c1ccc(OCCCOc2ccc(C(=N)N)cc2)cc1
active: [2] 4.22 µM | [3] 8.41 µM | [4] 5.96 µM
inactive: [1] | [5] | [6]

CCCN1CCCC[C@H]1C(=O)Nc1c(C)cccc1C
inactive: [1] | [2] | [3] | [4] | [5] | [6]

NS(=O)(=O)c1cc2c(cc1Cl)NC(C1CC3C=CC1C3)NS2(=O)=O (configuration not stated)
not listed: [5]
inactive: all other assays above

COc1ccccc1OCC(O)CN1CCN(CC(=O)Nc2c(C)cccc2C)CC1 (configuration not stated)
inactive: [1] | [2] | [3] | [4] | [5] | [6]

CC(=O)OCC(=O)[C@@]1(O)CCC2C3CCC4=CC(=O)CC[C@]4(C)C3[C@@H](O)C[C@@]21C (some centres not stated)
inactive: [1] | [2] | [3] | [4] | [5] | [6]

CN(C(=O)c1c(O)c2ccccc2n(C)c1=O)c1ccccc1
inactive: [1] | [2] | [3] | [4] | [6]

CN(C)CCCNCCCN(C)C
inactive: [1] | [2] | [3] | [4] | [5] | [6]

C[C@](N)(Cc1ccc(O)cc1)C(=O)O
inactive: [1] | [2] | [3] | [4] | [5] | [6]

CCN(CC)CCOCCOC(=O)C1(c2ccccc2)CCCC1
inactive: [1] | [5] | [6]
active: [2] 5.96 µM | [3] 2.11 µM | [4] 5.96 µM

Cc1cc2c(cc1S(N)(=O)=O)S(=O)(=O)CCC2
inactive: [1] | [2] | [3] | [4] | [6]

COC(=O)[C@@H](N)Cc1ccc(O)c(O)c1
active: [2] 29.8 µM | [4] 33.5 µM
not listed: [3] | [7]
inactive: all other assays above
